Autofluor counter: counter-screen for toxin protease inhibitors: compound fluorescence; compound autofluorescence counterscreen, microsphere flow cytometry; hits give high values; fluorescence intensity (no concentration beside the values); 360,000 tested, 3.1% active; in the data active = fluorescence intensity above about 16000; inconclusive = no clear call, values can overlap the other calls
Anthrax LF prot: blocks Bacillus anthracis lethal factor protease. P15917. 360,000 tested, 0.12% active. multiplex microsphere protease cleavage assay, LF. inhibition, % at 10 µM; note: plate controls were buffer without enzyme for full effect and enzyme alone for no effect
Target sequence (P15917 whole entry, looked up): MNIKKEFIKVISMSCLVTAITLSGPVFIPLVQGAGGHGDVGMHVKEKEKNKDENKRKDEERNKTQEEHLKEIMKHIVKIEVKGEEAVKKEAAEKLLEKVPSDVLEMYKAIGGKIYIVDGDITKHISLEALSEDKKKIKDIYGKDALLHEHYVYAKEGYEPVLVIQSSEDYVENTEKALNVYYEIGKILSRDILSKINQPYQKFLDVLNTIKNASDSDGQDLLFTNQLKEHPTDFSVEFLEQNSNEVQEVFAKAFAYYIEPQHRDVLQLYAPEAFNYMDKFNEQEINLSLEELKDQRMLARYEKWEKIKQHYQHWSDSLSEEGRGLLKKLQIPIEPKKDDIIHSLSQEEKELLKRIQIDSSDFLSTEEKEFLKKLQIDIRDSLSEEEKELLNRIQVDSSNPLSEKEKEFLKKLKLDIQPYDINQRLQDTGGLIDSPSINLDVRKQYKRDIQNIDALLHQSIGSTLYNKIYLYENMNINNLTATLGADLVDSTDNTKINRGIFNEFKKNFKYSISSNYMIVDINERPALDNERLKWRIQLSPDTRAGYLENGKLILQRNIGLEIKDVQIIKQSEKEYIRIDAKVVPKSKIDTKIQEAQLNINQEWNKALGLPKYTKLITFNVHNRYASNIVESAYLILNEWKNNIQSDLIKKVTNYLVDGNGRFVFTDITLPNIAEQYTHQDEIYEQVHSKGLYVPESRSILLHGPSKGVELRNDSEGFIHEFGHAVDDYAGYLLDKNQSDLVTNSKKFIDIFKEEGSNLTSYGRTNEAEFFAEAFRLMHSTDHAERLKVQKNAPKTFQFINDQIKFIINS
BoNT-A LC inh2: blocks Botulinum neurotoxin A light chain protease; multiplex microsphere protease substrate cleavage, flow cytometry; inhibition, % at 10 µM; 360,000 tested, 0.17% active; AID 588499; note: plate controls were buffer without enzyme for full effect and enzyme alone for no effect
SARS 3CLpro inh: SARS-CoV 3CLpro protease inhibition; P0C6X7; recombinant SARS-CoV 3CLpro, quenched FRET peptide cleavage; inhibition, % at 6 µM; 290,000 tested, 0.14% active; in the data active = inhibition above about 12%
BJeLR viability: kills HRASV12-expressing BJeLR cells; BJeLR (HRASV12) viability, CellTiter-Glo ATP luminescence, 48 h; inhibition, % (test concentration not listed); 300,000 tested, 0.17% active; in the data active = inhibition above about 50%; inconclusive = no clear call, values can overlap the other calls
BoNT-F LC inh: inhibitors of Botulinum neurotoxin F light chain protease | Multiplex microsphere protease cleavage assay, flow cytometry | inhibition, % at 10 µM | 360,000 tested, 0.22% active; in the data active = inhibition above about 35%, passing the limit was not always enough; inconclusive = no clear call, values can overlap the other calls; note: plate controls were buffer without enzyme for full effect and enzyme alone for no effect
* hit, by the source's call; ? = inconclusive; · = no result given. A selection: hits, their analogues and other compounds. The true share with any hit is near 3.6%. Cut-off read from the data, not from the text of the source, unless noted: active = inhibition above about 30%; inconclusive = no clear call, values can overlap the other calls; inactive = below that.

SMILES	Autofluor counter	Anthrax LF prot	BoNT-A LC inh2	SARS 3CLpro inh	BJeLR viability	BoNT-F LC inh
COc1cc(C2=NOC(C(=O)N3CCCCCC3)C2)cc(OC)c1OC (configuration not stated)	15348	-4	4	4	-6	8
CC(=O)c1ccc(NC(=O)C2C3C=CC(C3=C(c3ccccc3)c3ccccc3)C2C(=O)O)cc1 (configuration not stated)	3168	0	0	3	4	1
COc1ccc(CNC(=O)c2cc(-c3ccc(OC)c(OC)c3)on2)cc1	11435	0	1	3	3	0
Cc1cc(=O)oc2cc(OCC(=O)Nc3nnc(CC(C)C)s3)ccc12	4905	4	0	1	1	35*
CC1(C)CC(NC(=O)c2ccc(F)cc2)CC(C)(C)N1	4231	-8	0	·	·	-7
CC(NC(=O)c1cc(-c2ccc3c(c2)OCO3)nc2ccccc12)C(C)(C)C (configuration not stated)	21612*	1	1	4	18	-2
C(#Cc1ccc(C#CCN2CCOCC2)cc1)CN1CCOCC1	17459*	-2	-2	0	-5	-3
CN(CC(=O)Nc1ccc(Cl)c(C(F)(F)F)c1)C(=O)C1CCCO1 (configuration not stated)	2716	-2	1	·	·	7
C=CCn1c(Cc2ccc(OC)cc2)nnc1SCC(N)=O	22116*	-6	2	-1	-16	2
Cc1cc(-n2c(C)cc(C(=O)CSc3nncn3C(C)C)c2C)no1	?	-28	-82	·	2	-132
Cc1cccc(OC(C)C(=O)Nc2ccccc2C(=O)N2CCCCC2)c1 (configuration not stated)	?	-1	4	-1	-7	-2
CCN(CC)c1ccc(/C=C(\C#N)c2ccccn2)cc1	2914	-1	0	-3	16	-4
O=C(C1CCCN(Cc2cccc(F)c2)C1)N1CCCCC1 (configuration not stated)	16903*	-1	0	3	13	2
CCCCNS(=O)(=O)c1cccc(NC(=O)[C@@H]2O[C@H](CO)[C@@H](O)[C@H]2O)c1	4092	-8	-1	·	·	-4
COC(=O)/C(=C1/Oc2cc(C)oc(=O)c2S1)C(F)(F)F	21329*	-8	?	-1	12	5
C/C(=N/NC(=O)CNC(=O)c1ccccn1)c1cccc([N+](=O)[O-])c1	4187	-6	-1	-3	0	-8
Cc1cccc(NC(=O)CCc2c(C)nc3ncnn3c2C)n1	4262	-8	0	0	-9	23
Cc1ccc(-n2nnnc2-c2cnc3cc4c(cc3c2C)OCO4)cc1	9129	-2	0	2	1	0
CCOC(=O)CN1C(=O)C(CC)Oc2ccc(Cl)cc21 (configuration not stated)	21455*	-1	-4	-3	0	-5
O=C(CN(Cc1ccc(F)cc1)C(=O)CCC(=O)Nc1nccs1)NCC1CCCO1 (configuration not stated)	4168	-2	0	3	-5	4
O=C1COc2ccc(S(=O)(=O)CCC(=O)NC3CCCCC3)cc2N1	4084	1	0	3	-7	-2
COc1ccc(NS(=O)(=O)Cc2ccccc2)cc1OC	21419*	0	2	-1	0	-2
COc1ccccc1OCC(=O)Nc1ccc(NC(=O)COc2ccccc2OC)cc1	4387	-7	1	1	-7	-1
COc1cc2c(cc1O)CCN(C(=O)CSc1nncn1C)[C@@H]2C	5515	-2	0	·	·	-3
CC(C)c1ccc(C2c3[nH]c4ccccc4c3C[C@H]3C(=O)N(c4ccccc4C(=O)N4CCC[C@H]4C(=O)O)C(=O)N23)cc1 (some centres not stated)	5905	4	0	8	-6	0
SMILES	Autofluor counter	Anthrax LF prot	BoNT-A LC inh2	SARS 3CLpro inh	BJeLR viability	BoNT-F LC inh
O=C(Nc1cccc(C(F)(F)F)c1)c1ccc2nc(-c3ccco3)c(-c3ccco3)nc2c1	3371	28	63*	-3	-5	-7
O=S(=O)(Nc1nnc(C2CC2)s1)c1ccccc1	3742	-6	-1	3	-7	-8
Clc1ccccc1CNCc1ccc2c(c1)OCO2	2813	-2	0	·	·	0
O=C(Nc1cccc2cccnc12)c1cccnc1	18275*	-1	6	-3	-5	7
CCc1cccc(NC(=O)c2ccc3c(=O)n4c(nc3c2)CCCCC4)c1	4674	-3	-1	0	-4	-3
COc1cccc(C2=CC(c3ccc(N(C)C)cc3)n3nnnc3N2)c1 (configuration not stated)	16376*	-2	2	1	-5	5
COc1cc(OC)c(OC)cc1CN1CCN(c2ccccc2OC)CC1	24136*	1	?	1	10	-5
Cc1ccc(C(=O)O)cc1S(=O)(=O)N1CCOCC1	16552*	-1	-2	1	0	-3
Cc1cc(C(=O)N2CCN(C(c3ccccc3)c3ccccc3)CC2)no1	23268*	-2	-3	6	0	-5
COc1ccc(CNC(=O)C2CC(c3cccc(OC)c3)=NO2)cc1 (configuration not stated)	19613*	-9	9	2	5	9
Cc1ccc2nc(C3CCN(CC(=O)Nc4ccc5c(c4)OCCO5)CC3)[nH]c2c1	23511*	-1	0	4	10	-4
Cc1nc2n[nH]c(N)c2c2c1COC(C)(C)C2	2220	-1	0	-5	-8	-4
O=S(=O)(c1ccccc1)N1CCN(c2ncccn2)CC1	22296*	-5	0	-1	0	1
NC(=O)C1CCN(c2ccc(C(F)(F)F)cc2[N+](=O)[O-])CC1	21870*	-5	4	-4	-3	3
CCCCCCCCCn1c2c(c(=N)c3c1CCC3)CCCC2	4800	-2	-1	-1	47	-3
Cc1cccc(-n2c(C)cc(/C=N/NC(=O)c3ccc(CN4CCOCC4)cc3)c2C)c1	11405	-3	-1	0	5	-9
CCCC(=O)Nc1ccc(C(=O)NNC(=O)COc2ccc(Br)c(C)c2)cc1	8085	-2	-1	-7	-4	-3
CCCCC(=O)Nc1ccc(C(=O)N2CCC(C(=O)OCC)CC2)cc1	23061*	2	1	-2	-1	3
Cc1ccc(C(=O)NCCCNC(=O)c2ccco2)cc1C	6066	-1	-1	3	2	0
CCCCN(CC)CCNC(=O)CN1C(=O)COc2ccc(S(=O)(=O)N3CCCC3)cc21	2492	2	0	2	4	6
CCn1cc(C(=O)NCc2ccco2)c(=O)c2cc(S(=O)(=O)N3CC(C)CC(C)C3)ccc21 (configuration not stated)	19725*	1	0	-3	88*	0
O=C(Nc1ccc(F)cc1F)C1CCN(S(=O)(=O)c2cccnc2)CC1	4503	-5	-3	3	-1	-1
Cc1cc(N2CCN(c3ccccc3)CC2)n2nnnc2n1	2712	4	1	4	1	5
CCOc1ccc(C2C(C#N)=C(N)Oc3c2c(=O)oc2ccccc32)cc1 (configuration not stated)	24671*	-2	?	-3	8	-6
CCCS(=O)(=O)Nc1ccc(N2CCCCC2)c(S(=O)(=O)Nc2ccccc2OC)c1	7632	-3	-8	·	·	-12
